Rows were chosen to be rich in hits. Some 1.6% of all compounds tested hit in one or more screens of this group.
GRK2 aptamer HTS: blocks RNA aptamer binding to human GRK2. P25098. bead flow cytometry, FAM-aptamer displacement from GRK2. inhibition of aptamer binding, % at 10 µM. 0.59% of 330,000 active. AID 488847;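 active = inhibition of aptamer binding above 40%, roughly 3 SD of noise, on plates passing a quality check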;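 note: median bead fluorescence of bound FAM aptamer so fluorescent compounds give negative values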
Target sequence (P25098 whole entry, looked up): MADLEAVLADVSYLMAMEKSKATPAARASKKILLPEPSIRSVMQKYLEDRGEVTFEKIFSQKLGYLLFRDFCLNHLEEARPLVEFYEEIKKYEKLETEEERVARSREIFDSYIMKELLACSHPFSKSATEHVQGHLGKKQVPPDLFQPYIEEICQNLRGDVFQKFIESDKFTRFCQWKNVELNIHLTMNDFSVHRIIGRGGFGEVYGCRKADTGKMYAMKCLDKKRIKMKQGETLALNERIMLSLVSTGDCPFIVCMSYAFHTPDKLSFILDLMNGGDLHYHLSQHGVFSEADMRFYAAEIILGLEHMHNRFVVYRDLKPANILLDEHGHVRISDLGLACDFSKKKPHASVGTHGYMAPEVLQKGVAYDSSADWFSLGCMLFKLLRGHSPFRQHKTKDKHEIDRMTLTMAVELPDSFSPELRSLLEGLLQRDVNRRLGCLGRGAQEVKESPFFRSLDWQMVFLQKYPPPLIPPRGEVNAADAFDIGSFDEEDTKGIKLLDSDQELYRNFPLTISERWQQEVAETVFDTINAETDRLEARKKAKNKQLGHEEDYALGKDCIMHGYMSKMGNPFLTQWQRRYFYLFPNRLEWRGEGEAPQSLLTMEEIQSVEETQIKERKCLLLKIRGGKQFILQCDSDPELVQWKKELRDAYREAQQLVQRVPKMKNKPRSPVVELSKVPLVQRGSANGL
CR mimetic SO: lowers age-related superoxide in aged yeast cells; S. cerevisiae aged cells, superoxide DHE fluorescence; active compounds read low; superoxide response (% of plate mean), % at 10 µM; 0.18% of 330,000 active; AID 2690;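 active = superoxide response under a set limit, about three screen SD below normal, cut at about 65% in these data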;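 note: yeast aged for seven days with compound at 30 °C before DHE staining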
ATG4B inhibitor: blocks human ATG4B protease cleavage of LC3 substrate | Q9Y4P1 | ATG4B cleavage of LC3-PLA2, NBD-HPC fluorescence, 1 h | inhibition, % at 8.33 µM | 0.51% of 340,000 active; in the data active = inhibition above about 40%
Efflux pump inh: blocks antifungal efflux pumps in multiplex yeast assay | S. cerevisiae Candida pump triplex, Nile Red efflux | AID 485275 | inhibition, % at 10 µM | 0.44% of 330,000 active;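 active = plate passing quality check with inhibition over a set limit, or well fluorescence over plate mean plus 4 SD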;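 note: Nile Red retained in pooled yeast measured as flow cytometry median fluorescence; higher means more Nile Red kept so more efflux inhibition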
GRK2 inh confirm: confirmation of human GRK2 inhibitors displacing RNA aptamer. shares compounds with GRK2 aptamer HTS. bead-bound GRK2, FAM-aptamer displacement, flow cytometry. aptamer displacement, % at 10 µM. 4% of 2,000 active. AID 504451;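 active = aptamer displacement above 40%, near three times the noise of non-fluorescent compounds, on plates passing quality checks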;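 note: negative values mostly reflect intrinsic compound fluorescence rather than true enhancement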
Aptamer quench 1: quenches fluorescent RNA aptamer, GRK2 hit artifact; shares compounds with GRK2 aptamer HTS; Fluorescent RNA aptamer beads, quenching, flow cytometry; active compounds read high; fluorescence change (kMESF span), kMESF (concentration not given with the values); 110 tested, under 10 active;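 active = compounds whose bead fluorescence drops by more than 37 kMESF across the dose range, marking them as dye quenchers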
FAM quench CP1: quenches fluorescent RNA aptamer, GRK2 hit artifact | shares compounds with GRK2 aptamer HTS | Carboxyfluorescein RNA aptamer on beads, flow cytometry quenching; active compounds read low | fluorescence response (% of DMSO), % at 10 µM | 2,000 tested, under 10 active | AID 504580;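 active = compounds that quench the bead-bound fluorescent RNA probe, cutting fluorescence to under half of the solvent control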;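 note: counterscreen run without GRK2 so only probe quenching by compound is measured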
GRK2 CP2: confirmation of human GRK2 inhibitors binding RNA aptamer site. bead-bound GRK2, FAM-aptamer displacement, flow cytometry. AID 504782. shares compounds with GRK2 aptamer HTS. inhibition of aptamer binding, % at 10 µM. 360 tested, under 10 active;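 active = inhibition of aptamer binding above 40%, about triple the noise seen with nonglowing compounds, on plates passing quality control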;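 note: negative values mostly come from compounds that fluoresce themselves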
Aptamer quench3: aptamer fluorescence quenching in GRK2 counter-screen dose response; shares compounds with GRK2 aptamer HTS; Streptavidin beads, FAM-RNA aptamer fluorescence quenching, flow cytometry; change in fluorescence (kMESF span), kMESF (test concentration not listed); 25 tested, under 10 active; AID 504819;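 active = compounds quenching the bead-bound labeled aptamer, with fluorescence dropping by more than 37 kMESF over the dose range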
FAM quench SP: aptamer fluorescence quenching in GRK2 counter-screen; shares compounds with GRK2 aptamer HTS; carboxyfluorescein RNA aptamer beads, flow cytometry quenching; active compounds read low; fluorescence response vs DMSO, % at 10 µM; 360 tested, under 10 active;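 active = response vs DMSO under 50%, meaning signal dropped by over half, treated as fluorescence quencher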;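 note: labelled aptamer on streptavidin beads without GRK2 as a quench counter-screen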
Large screens that a line does not name were inactive (follow-up assays come after a bar, where shown).

Cc1ccc(S(=O)(=O)N2CCOCC2)cc1NC(=O)CN1C(=O)NC(C)(c2ccc(Cl)cc2Cl)C1=O (configuration not stated)	none
COc1ccc(C2=NO[C@@H]3C(=O)N(c4c(C)cccc4C)C(=O)[C@H]23)cc1OC	none | GRK2 CP2 inactive | FAM quench SP inactive
C/C(=N\NC(=O)c1nnn(-c2nonc2N)c1C(C)C)c1ccc2ccccc2c1	none
CCOc1ccc(N2C(=O)c3cccnc3C2=O)cc1	none
CN(NC1OC(=O)c2ccccc21)c1ccc(C(F)(F)F)cc1[N+](=O)[O-] (configuration not stated)	none
COc1ccccc1N1CCN(C(=O)CSc2nc3ccccc3[nH]2)CC1	GRK2 aptamer HTS 96 | GRK2 inh confirm inactive | FAM quench CP1 inactive
CC(=O)N(c1ccc(N(C(C)=O)S(=O)(=O)c2cccs2)cc1)S(=O)(=O)c1cccs1	GRK2 aptamer HTS 53 | GRK2 inh confirm inactive | FAM quench CP1 inactive
CCCN1CCN(C(=O)C2CCN(c3nnc(C)c4c(C)n(-c5ccc(C)cc5)nc34)CC2)CC1	none
O=C(COC(=O)CNC(=O)c1ccccc1)Nc1nnc(-c2ccccc2)o1	none | GRK2 inh confirm inactive | FAM quench CP1 inactive
CN(C)S(=O)(=O)n1cnc(C(CCO)c2ncn(S(=O)(=O)N(C)C)c2CCCO)c1 (configuration not stated)	none | GRK2 inh confirm inactive | FAM quench CP1 22
Cc1oc(C(=O)O)cc1COc1ccc2c3c(c(=O)oc2c1C)CCC3	GRK2 aptamer HTS 73 | GRK2 inh confirm inactive | FAM quench CP1 inactive
CC(C)(C(=O)c1ccccc1)/[N+]([O-])=C/c1ccc(Br)cc1	GRK2 aptamer HTS 60 | GRK2 inh confirm inactive | FAM quench CP1 inactive
CN(CC(=O)N1CCc2ccccc2C1)c1ccccc1	none
COc1ccc(-n2nc(C(=O)NCC(=O)NCc3ccc(F)cc3)c3ccccc3c2=O)cc1OC	none
Cc1ccc2c(c1)Oc1ccc([N+](=O)[O-])cc1C(=O)N2	none
COc1cc(/C=C(/NC(C)=O)C(=O)O)cc(Cl)c1OCc1ccc(Br)cc1	GRK2 aptamer HTS 80 | GRK2 inh confirm inactive | FAM quench CP1 inactive
COc1ccc(CCC(C)N(C)Cc2ccccc2)cc1 (configuration not stated)	none | GRK2 inh confirm inactive | FAM quench CP1 inactive
O=C(COC(=O)Cc1cccc(C(F)(F)F)c1)NCc1ccco1	GRK2 aptamer HTS 57.0 | GRK2 inh confirm inactive | FAM quench CP1 inactive
CC(COC(=O)c1ccccc1)(COC(=O)c1ccccc1)/[N+]([O-])=C/c1ccccc1	none
COCCNC(=O)CNC(=S)N(CCCN1CCOCC1)Cc1cccs1	none
O=C(CCS(=O)(=O)c1ccccc1)Nc1nnc(C(F)(F)F)s1	none | GRK2 inh confirm inactive | FAM quench CP1 inactive
Cc1ccoc1C(=O)N1CCCCC1C(=O)O (configuration not stated)	none
CCc1ccccc1NC(=O)CCS(=O)(=O)c1ccc(OC)cc1	GRK2 aptamer HTS 53 | GRK2 inh confirm inactive | Aptamer quench 1 inactive | FAM quench CP1 inactive | Aptamer quench3 inactive
CCc1cc2c(=O)oc(-c3ccc(F)cc3)nc2s1	none
COc1ccc(CN([C@H](C)CO)S(=O)(=O)N(Cc2ccccc2)[C@H](CO)C(C)C)cc1	GRK2 aptamer HTS 46 | GRK2 inh confirm inactive | FAM quench CP1 inactive
COc1ccc(C(=O)N(c2ccc(OC)cc2)S(=O)(=O)c2cccs2)cc1	none
CCOC(=O)C1=C(C(F)(F)F)Nc2ncnn2C1c1cccc(OC)c1OC (configuration not stated)	GRK2 aptamer HTS 81.0 | GRK2 CP2 inactive | FAM quench SP inactive
Cc1occc1C(=O)NNC(=S)Nc1ccccc1C(F)(F)F	none
COc1ccc(C2c3ccc(O)cc3Oc3ncn4nc(-c5ccco5)nc4c32)cc1OC (configuration not stated)	GRK2 aptamer HTS 57 | GRK2 inh confirm inactive | FAM quench CP1 inactive
O=C(C1CCCC1)N1CCN(S(=O)(=O)c2cccc(Cl)c2Cl)CC1	GRK2 aptamer HTS 68 | GRK2 inh confirm inactive | FAM quench CP1 inactive
O=Cc1nc(-c2ccccc2Cl)n2ccccc12	GRK2 aptamer HTS 45.0 | GRK2 inh confirm inactive | FAM quench CP1 inactive
CC(C)(C)c1nnc(NC(=O)CCS(=O)(=O)c2ccccc2)s1	none | GRK2 inh confirm inactive | FAM quench CP1 inactive
O=C(CS(=O)(=O)c1ccccc1)Nc1nnc(C(F)(F)F)s1	none
CCOc1cc(/C=C2\CN(C)C/C(=C\c3ccc(O)c(OCC)c3)C2=O)ccc1O	none
COc1ccc(CC2S/C(=N/N=C/c3ccc(O)cc3)NC2=O)cc1 (configuration not stated)	GRK2 aptamer HTS 100 | GRK2 inh confirm inactive | FAM quench CP1 inactive
COCCNC(=O)CN1CCN(S(=O)(=O)c2ccc3c(c2)CCCC3)CC1	none
CCOc1cc(N2CCOCC2)c(OCC)cc1NC(=O)c1cccc(S(=O)(=O)N2CCOCC2)c1	none | GRK2 inh confirm inactive | FAM quench CP1 inactive
O=C(COC(=O)c1cc(=O)[nH]c2ccccc12)NC(=O)c1ccccc1	GRK2 aptamer HTS 68 | GRK2 inh confirm inactive | FAM quench CP1 inactive
C[C@H]1CCC2[C@](C)(CO)[C@@H](O)CC[C@]2(C)[C@@]12CCC(CO)(CCO)O2 (some centres not stated)	GRK2 aptamer HTS 44 | GRK2 CP2 inactive | FAM quench SP inactive
O=c1c(Cc2c(F)cccc2Cl)c(O)ccn1CCCN1CCOCC1	none
O=C(c1ccccc1C(=O)N1CCN(c2ccccc2F)CC1)N1CCN(c2ccccc2F)CC1	GRK2 aptamer HTS 77.0 | GRK2 inh confirm inactive | FAM quench CP1 inactive
CCOc1cc(N2CCOCC2)c(OCC)cc1NC(=O)c1ccccc1	none
CCCCn1c(NS(=O)(=O)c2ccc(C)cc2)c(S(=O)(=O)c2ccccc2)c2nc3ccccc3nc21	none | GRK2 inh confirm inactive | FAM quench CP1 inactive
Cc1ccc(NC(=O)CN(c2ccc(Cl)cc2)S(=O)(=O)c2cc([N+](=O)[O-])ccc2Cl)cc1	none
Cc1cccc(C)c1N1C(=O)[C@@H]2C(c3ccccc3Cl)=NO[C@@H]2C1=O	none | GRK2 CP2 inactive | FAM quench SP inactive
COc1ccc(/C=C/C(=O)N2CCN(c3ccccn3)CC2)cc1OC	GRK2 aptamer HTS 53.0 | GRK2 inh confirm inactive | FAM quench CP1 inactive
O=C(Cn1cnc2scc(-c3cccc([N+](=O)[O-])c3)c2c1=O)NCc1ccco1	GRK2 aptamer HTS 88.0 | GRK2 inh confirm inactive | FAM quench CP1 inactive
O=C(O)c1cc(-c2ccc(/C=C3\NC(=O)N(c4ccccc4)C3=O)o2)ccc1Cl	GRK2 aptamer HTS 86 | GRK2 inh confirm inactive | FAM quench CP1 inactive

Screens: PubChem BioAssay, several laboratories
